The list is not random: actives were taken first. Their share in the collection is about 4%.
TROY NFkB inh – blocks TROY-dependent signaling in reporter cells | inhibition, % at 10 µM | Q293 LMP1-TROYcd NF-kB luciferase reporter, 4 h | 360,000 compounds, 0.98% hits | AID 1347056;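 active = compounds whose plate-normalised and pattern-corrected inhibition of the luciferase reporter signal at the single screening dose is 50% or more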
TWEAK-Fn14 inh – inhibitors of TWEAK-Fn14 interaction signaling | TWEAK-stimulated Fn14 reporter cells, luciferase luminescence, 8 h | inhibition, % at 10 µM | 360,000 compounds, 2% hits; in the data active = inhibition above about 50%
HIF-2a block – blocks HIF-2a reporter activity. 786-0 RCC cells HIF-2a reporter, luciferase luminescence, overnight. inhibition, % at 18.8 µM. 360,000 compounds, 0.72% hits;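 active = inhibition of the luminescence signal of 40% or more relative to plate controls, in a single-dose primary screen at 18.75 µM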
Peg3 promoter – Peg3 promoter activity inhibition; HeLa PEG-Prom luciferase reporter, luminescence, overnight; inhibition, % at 20 µM; 360,000 compounds, 1.7% hits;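 active = inhibition of at least 50% at 20 µM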
CF NFkB inh – inhibitors of cystic fibrosis induced NF-kB. KKLEB NF-kB-GFP reporter, PAF-induced, GFP fluorescence overnight. inhibition, % at 5 µM. 360,000 compounds, 0.86% hits;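 active = at least 50% inhibition at 5 µM, scaled per plate between neutral and stimulator controls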;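 also: PAF is a Pseudomonas aeruginosa culture filtrate used as stimulus; plate controls were PAF-stimulated DMSO wells for no effect and unstimulated DMSO wells for full effect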
KKLEB tox – reduces viability of KKLEB cystic fibrosis airway cells | KKLEB CF airway cells viability, ATPlite luminescence, overnight; hits give low values; cells stimulated with P. aeruginosa culture filtrate | activity change (cytotoxicity), % at 5 µM | 360,000 compounds, 0.36% hits;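 active = corrected activity change at or below -50% at 5 µM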
Mdm2 MdmX conf – confirmation of inhibitors of human Mdm2/MdmX interaction, set 2; shares compounds with HIF-2a block; SaOS-2 split-luciferase Mdm2/MdmX complementation, luminescence; inhibition, % at 8 µM; 740 compounds, 99% hits; AID 504601;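 active = mean inhibition of the luminescence signal across two replicates at or above 26 percent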
Target sequence (O15151 whole entry, looked up): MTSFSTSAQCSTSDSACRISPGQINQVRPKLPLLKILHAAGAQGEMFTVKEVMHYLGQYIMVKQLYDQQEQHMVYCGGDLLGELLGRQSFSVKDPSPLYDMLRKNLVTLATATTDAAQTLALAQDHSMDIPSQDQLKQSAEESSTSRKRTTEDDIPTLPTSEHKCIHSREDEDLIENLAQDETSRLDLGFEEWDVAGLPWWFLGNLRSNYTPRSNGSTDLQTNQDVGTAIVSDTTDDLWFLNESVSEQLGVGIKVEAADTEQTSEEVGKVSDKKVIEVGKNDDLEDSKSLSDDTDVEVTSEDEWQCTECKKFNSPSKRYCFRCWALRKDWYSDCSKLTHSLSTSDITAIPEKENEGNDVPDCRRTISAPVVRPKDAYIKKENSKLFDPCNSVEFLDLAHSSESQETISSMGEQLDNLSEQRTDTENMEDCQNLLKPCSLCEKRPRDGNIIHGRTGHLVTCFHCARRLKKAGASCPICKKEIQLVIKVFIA
Target sequence (Q00987 whole entry, looked up): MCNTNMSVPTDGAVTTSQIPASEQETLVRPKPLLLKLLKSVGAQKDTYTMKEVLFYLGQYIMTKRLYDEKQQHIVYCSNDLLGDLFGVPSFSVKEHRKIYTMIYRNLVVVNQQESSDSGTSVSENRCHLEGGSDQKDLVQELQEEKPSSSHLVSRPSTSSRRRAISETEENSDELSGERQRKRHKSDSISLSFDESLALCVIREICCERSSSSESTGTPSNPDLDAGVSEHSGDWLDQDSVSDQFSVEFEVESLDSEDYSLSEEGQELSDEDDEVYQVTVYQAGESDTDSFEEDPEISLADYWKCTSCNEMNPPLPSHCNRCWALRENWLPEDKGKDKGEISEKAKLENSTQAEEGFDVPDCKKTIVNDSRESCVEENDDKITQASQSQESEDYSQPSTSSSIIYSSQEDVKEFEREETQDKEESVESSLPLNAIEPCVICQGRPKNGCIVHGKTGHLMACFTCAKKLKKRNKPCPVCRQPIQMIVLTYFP
HIF-2a conf – confirmation of HIF-2a inhibitors | shares compounds with HIF-2a block | 786-0 RCC cells, HIF-2a luciferase reporter luminescence, overnight | inhibition, % at 18.8 µM | 1,800 compounds, 56% hits | AID 651580;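 active = mean inhibition across four replicates of at least 40 percent at the single tested concentration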
HIF-1a cs – HIF-1a inhibition counter-screen for HIF-2a hits | shares compounds with HIF-2a block | MiaPaCa-2 HIF-1a luciferase reporter, desferoxamine, overnight | inhibition, % at 18.8 µM | 1,800 compounds, 72% hits | AID 651589;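 active = mean inhibition of the reporter signal across four replicates at the single tested dose of 50% or more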
* hit, by the source's call; x = not tested or not shown.

SMILES	TROY NFkB inh	TWEAK-Fn14 inh	HIF-2a block	Peg3 promoter	CF NFkB inh	KKLEB tox	Mdm2 MdmX conf	HIF-2a conf	HIF-1a cs
Cc1ccc2c(C(=O)CCl)c(C)[nH]c2c1	27	25	0	50	78*	-32	103*	x	x
Cc1nc2cc(-c3ccccc3)nn2c(C)c1CCC(=O)N1CCN(c2ccccc2)CC1	-27	1	69*	-35	-33	15	x	79*	53*
COc1ccc(NC(=O)CN(C)C(=O)C2(c3ccccc3)CCCC2)cc1	-7	22	51*	45	-108	5	x	32	15
CC(C)(C)S(=O)(=O)N1C[C@H]2C(=CC[C@@H]3C(=O)N(c4ccccc4)C(=O)[C@@H]32)[C@H]1CCO	-12	18	11	-1	14	9	x	x	x
COc1ccc(S(=O)(=O)c2c(O)cc(C)c(NS(=O)(=O)c3ccccc3)c2C)cc1	3	10	20	23	3	6	x	x	x
CC(=O)Nc1ccc(S(=O)(=O)N(C)c2ccccc2)cc1	-3	-1	1	27	4	-6	x	x	x
O=C(Nc1ccc(N2CCN(C(=O)c3ccc(Cl)cc3)CC2)cc1)c1ccc([N+](=O)[O-])o1	7	33	97*	104*	96*	-78*	x	87*	107*
Nc1ccc(C(=O)OCC(=O)N2CCc3ccccc3C2)cc1[N+](=O)[O-]	-63	-30	-55	-95	6	-6	x	x	x
COCCN(C(=O)C1CCCC1)c1c(N)n(Cc2ccccc2)c(=O)[nH]c1=O	0	18	15	-1	8	5	x	x	x
COc1cc(/C=C2\COC/C(=C\c3ccc(O)c(OC)c3)C2=O)ccc1O	49	-12	93*	101*	91*	-44	103*	x	x
O=C(O)C1CC=CCC1C(=O)Nc1ccc2c(c1)CCC2 (stereo not given)	13	2	-1	29	5	8	x	x	x
CC(=NO)C1(C)CC=CCC1CO (stereo not given)	-14	7	19	5	3	-16	x	x	x
CC(=O)NC1(C(Cl)(Cl)Cl)Oc2ccccc2O1	15	-13	47*	24	2	-6	x	19	20
Oc1cc(O)cc(-c2cc3ccc(O)cc3o2)c1	-4	-53	40*	-243	-8	-15	x	23	11
Cc1c(CCC(=O)NCCC(=O)O)c(=O)oc2c(C)c3oc4c(c3cc12)CCCC4	9	39	56*	-38	5	4	x	65*	37
CC1CCN(Cc2c(C(=O)N/N=C/c3cc(Br)ccc3O)nnn2-c2nonc2N)CC1	2	-10	6	74*	37	-21	91*	x	x
CCOc1ccc(-c2cc(CCCC(=O)Nc3cccc(OC)c3)no2)cc1	24	57*	42*	-13	6	-6	x	52*	70*
O=C(N/N=C/c1ccc([N+](=O)[O-])s1)c1ccccc1	-25	-12	51*	1	-35	40	x	49*	67*
O=c1oc(-c2ccccc2)cc(Cl)c1Cl	31	31	42*	109*	74*	-103*	x	27	107*
NC(=O)CC(NC(=O)Cc1cccc2ccccc12)c1ccc(NCC2CC2)c([N+](=O)[O-])c1 (stereo not given)	-13	-7	-2	6	-19	-10	x	x	x
Cc1c(C(=O)OCC2CCCO2)[nH]c2c1C(=O)CC(c1ccco1)C2 (stereo not given)	5	-19	-20	-4	5	1	x	x	x
CC1CCC/C(=N/Nc2nc3ccccc3s2)C1 (stereo not given)	23	-6	-184	-306	-12	16	x	x	x
O=C(COC(=O)Cc1ccc(Cl)c(Cl)c1)NCCc1ccccc1	4	4	4	-9	-6	0	x	x	x

Source: PubChem
